Source: PubChem
BoNT F protease = BoNT F light chain protease inhibition. inhibition, % at 10 µM. hit rate 0.22% among 360,000. Multiplex microsphere protease cleavage assay, flow cytometry. AID 588497; in the data active = inhibition above about 35%, passing the limit was not always enough; inconclusive = no clear call, values can overlap the other calls
BJeLR viability = BJeLR cell viability loss. BJeLR (HRASV12) viability, CellTiter-Glo ATP luminescence, 48 h. inhibition, % (no concentration beside the values). hit rate 0.17% among 300,000; in the data active = inhibition above about 50%; inconclusive = no clear call, values can overlap the other calls
Anthrax LF prot = anthrax lethal factor protease inhibition; multiplex microsphere protease cleavage assay, LF; P15917; AID 588501; hit rate 0.12% among 360,000; inhibition, % at 10 µM
Target sequence (P15917 whole entry, looked up): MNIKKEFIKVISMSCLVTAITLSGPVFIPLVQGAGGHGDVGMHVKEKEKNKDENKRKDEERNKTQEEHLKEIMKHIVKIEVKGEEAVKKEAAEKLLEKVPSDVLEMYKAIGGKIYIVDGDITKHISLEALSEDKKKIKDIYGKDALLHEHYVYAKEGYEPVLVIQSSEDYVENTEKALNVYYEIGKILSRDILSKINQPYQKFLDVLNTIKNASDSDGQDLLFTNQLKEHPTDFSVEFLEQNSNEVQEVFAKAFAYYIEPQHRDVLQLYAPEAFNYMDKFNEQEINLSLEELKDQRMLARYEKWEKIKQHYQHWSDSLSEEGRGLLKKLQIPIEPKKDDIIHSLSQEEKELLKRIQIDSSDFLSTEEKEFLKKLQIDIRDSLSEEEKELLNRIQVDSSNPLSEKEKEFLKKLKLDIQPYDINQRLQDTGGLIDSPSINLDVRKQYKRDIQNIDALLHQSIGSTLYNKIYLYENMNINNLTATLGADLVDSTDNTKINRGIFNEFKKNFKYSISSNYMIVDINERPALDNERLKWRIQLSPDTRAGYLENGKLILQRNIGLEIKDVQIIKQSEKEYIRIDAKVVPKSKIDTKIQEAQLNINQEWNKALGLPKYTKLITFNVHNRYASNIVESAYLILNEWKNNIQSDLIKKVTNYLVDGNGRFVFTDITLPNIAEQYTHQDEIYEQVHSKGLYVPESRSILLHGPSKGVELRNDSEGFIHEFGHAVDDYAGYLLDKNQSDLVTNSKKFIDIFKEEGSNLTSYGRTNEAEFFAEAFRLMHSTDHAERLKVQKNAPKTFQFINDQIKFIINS
Autofluor counter = compound fluorescence in toxin protease inhibitor counterscreen; compound autofluorescence counterscreen, microsphere flow cytometry; active compounds read high; fluorescence intensity (concentration not given with the values); hit rate 3.1% among 360,000; in the data active = fluorescence intensity above about 16000; inconclusive = no clear call, values can overlap the other calls
BoNT-A LC inh2 = BoNT A light chain protease inhibition; multiplex microsphere protease substrate cleavage, flow cytometry; hit rate 0.17% among 360,000; inhibition, % at 10 µM
Hits are given with their value; i = inactive; ? = inconclusive; nt = not tested or not shown. An excerpt weighted towards active compounds, which were near 3.5% of everything screened. Cut-off read from the data, not from the text of the source, unless noted: active = inhibition above about 30%; inconclusive = no clear call, values can overlap the other calls; inactive = below that.

SMILES	BoNT F protease	BJeLR viability	Anthrax LF prot	Autofluor counter	BoNT-A LC inh2
Cc1ccc2[nH]cc(CCNC(=O)CN3C(=O)c4ccccc4C3=O)c2c1	i	i	i	i	i
CCCCNC(=S)NNC(=O)c1csc(C)c1	i	i	i	22322	i
O=C(CNS(=O)(=O)c1ccc(Br)cc1)N1CCOCC1	i	i	i	22354	i
O=C(CCCN1C(=O)c2ccccc2C1=O)Oc1ccc(F)cc1	i	i	i	23354	i
CCOc1nc(-c2ccccc2)ccc1-c1noc(-c2cccs2)n1	i	i	i	20998	i
COc1ccccc1C1C=C(c2ccccc2)Nc2nnnn21 (stereo unspecified)	i	i	i	20241	?
O=C(CSc1n[nH]c(-c2ccco2)n1)N1c2ccccc2Sc2ccccc21	i	i	i	22111	i
CN(C(=O)COc1ccccc1)C1CCS(=O)(=O)C1 (stereo unspecified)	i	i	i	i	i
Cc1c(/C=N/Nc2nc3ccccc3[nH]2)c2ccccc2n1C	?	65	i	i	i
COc1ccc(NC(=O)C2CC(=O)NC3=C2C(=O)CC(C)(C)C3)cc1 (stereo unspecified)	i	i	i	23174	i
Cc1ccc(CN(C(=O)c2cc3ccccc3oc2=O)C2CCS(=O)(=O)C2)cc1 (stereo unspecified)	i	i	i	21783	i
C=Cn1cc[n+](CC(=O)c2ccc(Cl)c(Cl)c2)c1	i	i	i	i	i
COc1ccc(N2CCN(C(=O)CSc3nnc4c(C)cc5cc(C)ccc5n34)CC2)cc1	i	i	i	23987	i
COCCCNC(=O)c1ccc(N2CCCC2)c(NS(=O)(=O)c2ccc(C)cc2)c1	i	i	i	24938	i
Cc1cc(C(=O)Nc2nnc(C(F)(F)F)s2)cs1	i	i	i	i	i
COc1ccccc1C(=O)NCc1ccco1	i	i	i	i	i
CCC(C)(C)n1nnnc1C(c1cc2ccc(OC)cc2[nH]c1=O)N1CCc2ccccc2C1 (stereo unspecified)	i	i	i	i	i
Cc1c(C(=O)N2CCN(c3cccc(Cl)c3)CC2)cccc1[N+](=O)[O-]	i	i	i	i	i
CCOC(=O)c1c(NC(=O)c2ccccc2Cl)sc2c1CCc1ccccc1-2	i	i	i	i	i
Cn1c(COc2ccccc2)nnc1SCC(=O)Nc1ccc(N2CCOCC2)c(Cl)c1	i	i	i	17200	?
CC(=O)Cc1nsc(NC(=O)c2ccc(-c3ccc(Cl)cc3Cl)o2)n1	i	i	i	20376	i
C/C(=N\S(=O)(=O)c1ccc(C)cc1)N1CCN(S(=O)(=O)c2ccccc2)C1C(C)C (stereo unspecified)	i	i	i	22111	i
CN(C)c1nc(NS(=O)(=O)c2ccc(Cl)cc2)nc(N(C)C)n1	i	i	i	16435	i
Cc1cc(NC(=O)COc2cccc3cccnc23)no1	nt	i	nt	nt	nt
C=CCn1c(SCC(=O)Nc2ccccc2CC)nnc1-c1ccncc1	i	i	i	23141	i
SMILES	BoNT F protease	BJeLR viability	Anthrax LF prot	Autofluor counter	BoNT-A LC inh2
CC(=O)Nc1ccc(N2C(C(C)=O)=NN(c3ccccc3)C2c2cccs2)cc1 (stereo unspecified)	i	i	i	19872	i
CC[C@@H]1CC2=C(C(=O)OC(C)(C)O2)[C@@H](c2ccc(Cl)cc2)O1	i	nt	i	i	i
COc1ccc(N2CCN(C(=O)c3csc4ccccc34)CC2)cc1	i	i	i	16323	i
C=CCn1c(Cc2cccs2)nnc1SCC(=O)NC1CC1	i	i	i	i	i
Cc1ccc(CNC(=O)CCS(=O)(=O)c2cc(Br)cc3c2N(C(=O)C2CC2)CC3)o1	i	i	i	i	i
CCCCC(=O)Nc1nn(CC(C)C)c2nc3ccccc3cc12	i	i	i	21680	?
COc1ccc(C(=O)C[n+]2cc(-c3ccc(OC)cc3)n3c2CCCC3)cc1	i	i	i	i	i
O=C(c1cc(-c2ccc3c(c2)OCO3)on1)N1CCN(c2ccc(F)cc2)CC1	i	i	i	i	i
CN(Cc1cccnc1)C(=O)CNC(=O)c1ccc(Cl)cc1Cl	i	i	i	i	i
COc1ccccc1NS(=O)(=O)c1cc(C(=O)N2CC(C)CC(C)C2)ccc1C (stereo unspecified)	i	i	i	22186	?
COc1ccc2cc(CCNS(=O)(=O)c3ccc(NC(C)=O)cc3)c(=O)[nH]c2c1	i	i	i	i	i
CCOC(=O)CN(Cc1ccccc1)S(=O)(=O)c1ccc(NC(C)=O)cc1	i	i	i	21423	i
C=CCN1C(=O)/C(=C\C=C2\N(C)c3ccccc3C2(C)C)SC1=S	i	nt	i	i	41
CC(C)(C)OC(=O)N1CCCC1C(=O)N1CCc2ccccc21 (stereo unspecified)	i	i	i	16582	?
